Structures are written as SMILES. Screen size: about 290,000 compounds; about 3,000 (1%) were called active. What follows is part of a selection rich in actives, with near analogues and random picks from the rest. A number with no mark means an inactive call. Rule as the data show it: active = inhibition mostly above about 36% (no sharp cut-off); inactive = mostly below about 34%.

The assay is described as follows: inhibition of NOD1-driven NF-kB reporter – cell-based, luminescence, uHTS, primary screen (AID 1578).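 Also: HEK-293T reporter cells stimulated with the NOD1 agonist gamma-tri-DAP.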 To be noted: NOD1-driven NF-kB luciferase reporter cells, at 4 µM, hits give high values. A general note: A reporter such as luciferase makes a cellular process visible.
As for `Cc1ccc(/C=N/N(C)C2=NS(=O)(=O)c3ccccc32)cc1`, the inhibition – broadly, the relative decrease from the control value, in per cent – was 5%.

Regarding `CC1Sc2ccc(Cl)cc2-c2nc(N)ncc21` (stereo not given), the inhibition is 50.5% (active).

In the case of `Cc1ccccc1-n1c(=O)cc(N2CCN(Cc3ccccc3)CC2)[nH]c1=O`, the inhibition was -4.3%.

As to `Cc1ccc(S(=O)(=O)N(C)C)cc1NC(=O)C1CCCC1`, the inhibition is 18.4%.

Take `Cc1cc(N2CCN(c3nc(-c4ccc([N+](=O)[O-])cc4)cs3)CC2)c2ccccc2n1`: the inhibition was 3.5%.

As for `COCC(C)N1CCC(n2nccc2NC(=O)CCCc2ccccc2)CC1` (stereo not given), the inhibition was -1.8%.

Turning to `Cc1cccc(NC(=O)Nc2ccc(C#N)cc2)n1`, the inhibition was 62.7% (active).

On to `O=C(Nc1ccc(S(=O)(=O)Nc2nccs2)cc1)c1ccc(N2C(=O)c3ccccc3C2=O)cc1`, for which the inhibition was -25.2%.

Take `Cc1c(C(=O)N2CCN(c3ccccc3)CC2)sc2ncnc(N3CCN(c4ccccn4)CC3)c12`: the inhibition was 27.4%.

`CCCCN1C(C)=CC(=C2C(=O)c3ccccc3C2=O)C=C1C`: the inhibition is -16.5%.

As to `Oc1c(Cl)cc(Cl)c2c1NCCC2`, the inhibition is -5.4%.

Take `CN(C)CCN(C(=O)c1cccc2ccccc12)c1nc2cc3c(cc2s1)OCO3`: the inhibition is 17.7%.

`CC(NS(=O)(=O)c1ccc(NC(=O)N2CCCCC2)cc1)c1ccccc1` (stereo not given): the inhibition was -19.3%.

On to `CCOC(=O)C1CCN(C(=O)Cn2cccc2C(=O)c2ccccc2)CC1`, for which the inhibition is -13.4%.

Take `O=C(c1ccc(Br)cc1)C1CCc2occc2C1=O` (stereo not given): the inhibition is -29.8%.

Consider `O=C(CSc1nnc(CNC(=O)c2c(F)cccc2F)o1)NCc1ccccc1`, for which the inhibition was -29.1%.

For `COc1cc2c(cc1OC)CN(C(=O)CSc1nc(N)c(C#N)cc1C#N)CC2`, the inhibition is 6.8%.

`CC(=O)c1c(C)n(-c2cccc(Cl)c2)c2ccc(O)cc12`: the inhibition is -4.6%.

`CSc1nc2sc(-c3ccccc3)cc2c(=O)n1N`: the inhibition was -13.6%.

Take `O=C(O)C(=O)/C(=C\c1cccc2ccccc12)c1ccc2ccccc2n1`: the inhibition is 2.3%.

Regarding `COC(=O)c1c(NC(=O)C2CCC2)sc(C(=O)N(C)C)c1C`, the inhibition is -8.7%.

As to `O=S(=O)(c1cccs1)N1CCN(Cc2nc3ccccc3s2)CC1`, the inhibition is -23.6%.

On to `Cc1nc2ccc(NS(=O)(=O)c3ccc(F)cc3)cc2s1`, for which the inhibition is 7.8%.

In the case of `Cc1ccc(NC(=O)Cc2ccccc2)c(C)c1`, the inhibition was -29.9%.

With `COc1ccccc1-n1nnnc1S(=O)(=O)Cc1ccc(Cl)cc1`, the inhibition is 102%.

For `CC(C)Cc1ccc(C(C)C(N)=NCCc2ccccc2)cc1` (stereo not given), the inhibition is -10.4%.

Regarding `CC(C)(C)c1ccc(/C=N/Nc2cccc(C(=O)O)c2)cc1`, the inhibition is -13.1%.

Turning to `COc1ccc(S(=O)(=O)N2CCC(NC(=O)c3cccc(F)c3)CC2)cc1`, the inhibition was -7.7%.

As for `O=C(Nc1ccccn1)c1ccc(C(=O)Nc2ccccn2)cc1`, the inhibition was -5.1%.

Take `Cc1csc2ncnc(NCCc3ccccn3)c12`: the inhibition is 37%.

In the case of `CCOc1ccc(NC(=O)CS(=O)CC(=O)N(CC(=O)NC(C)(C)C)C2CCCC2)cc1` (stereo not given), the inhibition was -23.1%.

Consider `CC(=O)c1cnc2nc(SCc3ccccc3)nn2c1C`, for which the inhibition is -36%.

In the case of `COc1ccc(/C=C(\NC(=O)c2ccc(Cl)cc2)C(=O)NCCCn2ccnc2)cc1OC`, the inhibition is 18.2%.

Consider `CCN(c1ccccc1)S(=O)(=O)c1ccc2c(c1)CC(C)N2C(=O)C1CC1` (stereo not given), for which the inhibition was -12.9%.

As to `CCOC(=O)Cc1ccc(NC(=O)c2ccc(C(C)(C)C)cc2)cc1`, the inhibition is 69.9% (active).

In the case of `O=C(O)c1ccc(CNCc2cccc(Oc3ccccc3)c2)cc1`, the inhibition is -4.9%.

`c1ccc(OCc2nc3c4c(ncn3n2)-c2ccccc2CC42CCCC2)cc1`: the inhibition was 19.6%.

Regarding `CCOC(=O)/C(C#N)=C\c1cccnc1`, the inhibition was -19.2%.

With `Cc1ccc(N2C(=O)c3n[nH]c(C)c3C2c2cccnc2)cc1` (stereo not given), the inhibition was -28.2%.

On to `CC(C)[C@H](NC(=O)[C@@H]1Cc2ccccc2CN1)C(=O)NC1CCCCC1`, for which the inhibition is -12.1%.

In the case of `COC(=O)/C=C/c1ccc(-n2ccnc2)cc1`, the inhibition is -9.9%.

On to `O=C(Nc1ccc(Br)c(C(F)(F)F)c1)c1ccccc1`, for which the inhibition is 7.5%.

On to `COc1cc2c(cc1OC)C(c1ccc(-c3ccc(Cl)c(Cl)c3)o1)=NCC2`, for which the inhibition is 63.1%.

On to `CN(Cc1c(C(=O)N(C)Cc2ccccc2)nc2ccccn12)CC1Cc2ccccc2O1` (stereo not given), for which the inhibition is 64.7% (active).

For the compound `COc1ccc(C(=O)N/C(N)=N/c2nc3ccccc3o2)cc1`, the inhibition is -46.2%.

For `CCCCN=Cc1c(C)[nH]n(-c2ccccc2)c1=S`, the inhibition was 0.8%.

For the compound `CCOC(=O)c1c(C)[nH]c(C)c1S(=O)(=O)N(C)CC(=O)NCc1cccc(Br)c1`, the inhibition is -19.6%.

Consider `CCOC(=O)N/N=C/c1cn(CCCOc2ccccc2)c2ccccc12`, for which the inhibition is 79.6% (active).

Consider `COc1ccc(/C=C/C(=O)Nc2ccc3nc4n(c(=O)c3c2)CCCC4)cc1OC`, for which the inhibition was -31.1%.

As to `CCCCCCCCOC(=O)C(NC(=O)CCC(=O)Nc1ccc(S(N)(=O)=O)cc1)C(O)c1ccccc1` (stereo not given), the inhibition is -2.4%.

Take `COc1ccc2cc3c(N)nn(C(=O)Cc4ccc(Cl)cc4)c3nc2c1`: the inhibition was 14.9%.

In the case of `c1ccc(OCCOCCN2CCOCC2)cc1`, the inhibition was 7.9%.

In the case of `Cc1cc2c(cc1S(=O)(=O)Nc1cccc(F)c1)n(C)c(=O)c(=O)n2C`, the inhibition was 13.5%.

In the case of `O=C(NC1CCSc2ccccc21)c1cccc(Cl)c1` (stereo not given), the inhibition was -18.6%.

Regarding `O=C(/C=C\Nc1ccc2c(c1)OCO2)c1cccs1`, the inhibition was -64.5%.

On to `COc1ccc2cnn(-c3ccc(OC(F)(F)F)cc3)c(=O)c2c1OC`, for which the inhibition was -0.3%.

With `COc1cc2c(C(=O)NCCN(C)C)cn(CC(C)C)c(=O)c2cc1OC`, the inhibition is 1.3%.

For the compound `CN(C)S(=O)(=O)Oc1ccccc1C(=O)Nc1cccc(C(F)(F)F)c1`, the inhibition is -19.2%.

`Nc1c(CO)nnn1-c1ccccc1`: the inhibition is 68.7% (active).

As for `O=C1Nc2cccnc2N(C(=O)CCl)c2ccccc21`, the inhibition is 50.5% (active).

Source of the values: PubChem BioAssay AID1578 (Sanford-Burnham Center for Chemical Genomics, 2009).
